# About 7,900 targets were measured; listed, in parts, are those with a hit and a random draw of the rest. About 0.6% of all pairs of compound and target were hits. A number with no mark means an inactive call.
# Tests used:
# Assay in all cases: log2 fold change, soluble protein after heating vs DMSO (PISA); higher = thermal stabilisation; K562 cells, 10 uM, 30 min; active = over 0.2 and 3.5 SD of the protein, either way, in both replicates (recomputed)
# [1] = compound: CN1CCN(CCOc2cc(OC3CCOCC3)c3c(Nc4c(Cl)ccc5c4OCO5)ncnc3c2)CC1 [saracatinib]
# How it was run: (§1)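 Values are thermal stability changes relative to control samples and are taken from duplicates. They are stated as log2 fold changes. Before quantification by TMTpro 16plex LC-MS/MS with equalised channel sums, K562 cells at 2×10^6 cells/mL were treated with 10 μM compound for 30 min, heated in aliquots for 3 min across 48°C-58°C, pooled, extracted in PBS with 0.5% NP-40 at 4°C, and centrifuged at 21,000xg for 90 min to give the soluble supernatant.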
# [2] = compound: CN1CCN(c2nc(C3=C(c4c[nH]c5ccccc45)C(=O)NC3=O)c3ccccc3n2)CC1 [sotrastaurin]
# How it was run: as §1
# [3] = compound: CN1CC[C@H](c2c(O)cc(O)c3c(=O)cc(-c4ccccc4Cl)oc23)[C@H](O)C1 [alvocidib]
# How it was run: as §1
# [4] = compound: CN1CCc2c(c3ccccc3n2Cc2ccc(C(=O)NO)cc2)C1 [Tubastatin A]
# How it was run: as §1
# [5] = compound: CNC(=O)C1=CC=CC=C1NC2=NC(=NC=C2Cl)NC3=C(C=C(C=C3)N4CCOCC4)OC
# How it was run: as §1
# [6] = compound: CNC(=O)c1ccc(Nc2ncc(C(F)(F)F)c(NCc3nccnc3N(C)S(C)(=O)=O)n2)cc1 [defactinib]
# How it was run: as §1
# [7] = compound: CNCc1ccc(-c2[nH]c3cc(F)cc4c3c2CCNC4=O)cc1 [rucaparib]
# How it was run: as §1
# [8] = compound: CNc1nc(-c2ccc3c(N)n[nH]c3c2)cc(N2C[C@@H](C(=O)NC3CCCCC3)CC[C@H]2C)n1
# How it was run: as §1
# [9] = compound: COC(=O)N[C@@H](C)CNc1nccc(-c2cn(C(C)C)nc2-c2cc(Cl)cc(NS(C)(=O)=O)c2F)n1 [encorafenib]
# How it was run: as §1
# [10] = compound: COC(=O)[C@H](CCSC)NC(=O)C1=C(C=C(C=C1)NC[C@H](CS)N)C2=CC=CC=C2
# How it was run: as §1
# UniProt Q9H4A4, sequence (Q9H4A4 whole entry, looked up): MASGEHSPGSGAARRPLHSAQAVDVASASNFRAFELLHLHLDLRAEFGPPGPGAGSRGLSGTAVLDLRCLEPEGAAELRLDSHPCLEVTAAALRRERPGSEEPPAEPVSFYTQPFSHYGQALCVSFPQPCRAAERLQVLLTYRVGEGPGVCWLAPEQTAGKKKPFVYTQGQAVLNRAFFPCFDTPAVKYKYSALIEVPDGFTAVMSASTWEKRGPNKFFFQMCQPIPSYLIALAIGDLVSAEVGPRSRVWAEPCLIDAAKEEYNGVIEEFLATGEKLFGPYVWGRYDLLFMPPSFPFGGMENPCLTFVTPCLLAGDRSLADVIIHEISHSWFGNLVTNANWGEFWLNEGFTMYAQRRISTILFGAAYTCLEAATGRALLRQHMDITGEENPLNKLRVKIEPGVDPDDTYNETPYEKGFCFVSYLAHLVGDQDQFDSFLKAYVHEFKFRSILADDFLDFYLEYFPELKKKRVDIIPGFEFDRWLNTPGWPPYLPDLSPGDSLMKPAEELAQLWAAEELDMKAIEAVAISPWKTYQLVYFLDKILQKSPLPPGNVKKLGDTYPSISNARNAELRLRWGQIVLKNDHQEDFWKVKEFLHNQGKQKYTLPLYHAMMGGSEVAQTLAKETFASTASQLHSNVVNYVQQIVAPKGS
# UniProt P11233, sequence (P11233 whole entry, looked up): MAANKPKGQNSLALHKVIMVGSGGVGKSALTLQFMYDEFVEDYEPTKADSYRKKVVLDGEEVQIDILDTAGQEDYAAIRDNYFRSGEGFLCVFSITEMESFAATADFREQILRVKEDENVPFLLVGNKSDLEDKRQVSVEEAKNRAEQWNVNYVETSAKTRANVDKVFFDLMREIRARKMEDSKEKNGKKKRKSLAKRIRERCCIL
# UniProt Q9NR46, sequence (Q9NR46 whole entry, looked up): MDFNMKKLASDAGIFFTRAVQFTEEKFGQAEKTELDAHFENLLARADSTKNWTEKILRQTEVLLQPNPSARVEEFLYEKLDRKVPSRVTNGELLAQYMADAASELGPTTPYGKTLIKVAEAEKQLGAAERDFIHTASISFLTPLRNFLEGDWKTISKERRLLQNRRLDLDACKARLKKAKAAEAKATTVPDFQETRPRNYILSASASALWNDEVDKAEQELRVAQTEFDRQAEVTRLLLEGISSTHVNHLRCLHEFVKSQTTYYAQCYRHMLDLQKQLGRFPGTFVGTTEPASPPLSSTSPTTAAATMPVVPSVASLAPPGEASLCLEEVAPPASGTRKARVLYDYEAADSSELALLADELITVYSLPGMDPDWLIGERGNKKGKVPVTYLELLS
# UniProt Q9P2N5, sequence (Q9P2N5 whole entry, looked up): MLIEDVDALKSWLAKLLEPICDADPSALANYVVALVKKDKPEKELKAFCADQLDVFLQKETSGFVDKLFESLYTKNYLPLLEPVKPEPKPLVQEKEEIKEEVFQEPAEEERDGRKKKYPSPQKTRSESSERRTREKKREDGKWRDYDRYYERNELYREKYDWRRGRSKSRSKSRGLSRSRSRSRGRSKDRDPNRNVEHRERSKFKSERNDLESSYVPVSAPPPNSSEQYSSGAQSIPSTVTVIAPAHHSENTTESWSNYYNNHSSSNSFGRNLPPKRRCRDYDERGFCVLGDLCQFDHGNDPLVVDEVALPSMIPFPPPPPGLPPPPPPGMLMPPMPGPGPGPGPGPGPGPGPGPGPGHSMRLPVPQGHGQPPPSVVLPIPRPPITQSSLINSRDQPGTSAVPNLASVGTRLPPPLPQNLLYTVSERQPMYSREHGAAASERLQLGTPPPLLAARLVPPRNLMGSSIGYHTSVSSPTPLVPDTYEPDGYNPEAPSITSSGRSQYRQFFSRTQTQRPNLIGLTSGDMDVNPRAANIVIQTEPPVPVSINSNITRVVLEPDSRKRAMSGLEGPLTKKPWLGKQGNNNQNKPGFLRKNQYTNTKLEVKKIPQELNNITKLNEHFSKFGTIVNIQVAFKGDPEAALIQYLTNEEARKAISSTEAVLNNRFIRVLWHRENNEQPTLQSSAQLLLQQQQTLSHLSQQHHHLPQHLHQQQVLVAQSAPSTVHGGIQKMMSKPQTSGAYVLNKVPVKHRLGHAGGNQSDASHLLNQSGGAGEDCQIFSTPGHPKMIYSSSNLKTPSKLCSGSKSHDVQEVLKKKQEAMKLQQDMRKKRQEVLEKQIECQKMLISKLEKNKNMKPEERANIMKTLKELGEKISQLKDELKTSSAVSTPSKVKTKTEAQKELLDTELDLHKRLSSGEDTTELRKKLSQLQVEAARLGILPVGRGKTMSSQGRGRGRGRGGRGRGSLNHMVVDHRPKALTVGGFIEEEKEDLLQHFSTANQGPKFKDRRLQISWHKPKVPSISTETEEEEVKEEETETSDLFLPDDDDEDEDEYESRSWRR
# UniProt Q9UPN6, sequence (Q9UPN6 whole entry, looked up): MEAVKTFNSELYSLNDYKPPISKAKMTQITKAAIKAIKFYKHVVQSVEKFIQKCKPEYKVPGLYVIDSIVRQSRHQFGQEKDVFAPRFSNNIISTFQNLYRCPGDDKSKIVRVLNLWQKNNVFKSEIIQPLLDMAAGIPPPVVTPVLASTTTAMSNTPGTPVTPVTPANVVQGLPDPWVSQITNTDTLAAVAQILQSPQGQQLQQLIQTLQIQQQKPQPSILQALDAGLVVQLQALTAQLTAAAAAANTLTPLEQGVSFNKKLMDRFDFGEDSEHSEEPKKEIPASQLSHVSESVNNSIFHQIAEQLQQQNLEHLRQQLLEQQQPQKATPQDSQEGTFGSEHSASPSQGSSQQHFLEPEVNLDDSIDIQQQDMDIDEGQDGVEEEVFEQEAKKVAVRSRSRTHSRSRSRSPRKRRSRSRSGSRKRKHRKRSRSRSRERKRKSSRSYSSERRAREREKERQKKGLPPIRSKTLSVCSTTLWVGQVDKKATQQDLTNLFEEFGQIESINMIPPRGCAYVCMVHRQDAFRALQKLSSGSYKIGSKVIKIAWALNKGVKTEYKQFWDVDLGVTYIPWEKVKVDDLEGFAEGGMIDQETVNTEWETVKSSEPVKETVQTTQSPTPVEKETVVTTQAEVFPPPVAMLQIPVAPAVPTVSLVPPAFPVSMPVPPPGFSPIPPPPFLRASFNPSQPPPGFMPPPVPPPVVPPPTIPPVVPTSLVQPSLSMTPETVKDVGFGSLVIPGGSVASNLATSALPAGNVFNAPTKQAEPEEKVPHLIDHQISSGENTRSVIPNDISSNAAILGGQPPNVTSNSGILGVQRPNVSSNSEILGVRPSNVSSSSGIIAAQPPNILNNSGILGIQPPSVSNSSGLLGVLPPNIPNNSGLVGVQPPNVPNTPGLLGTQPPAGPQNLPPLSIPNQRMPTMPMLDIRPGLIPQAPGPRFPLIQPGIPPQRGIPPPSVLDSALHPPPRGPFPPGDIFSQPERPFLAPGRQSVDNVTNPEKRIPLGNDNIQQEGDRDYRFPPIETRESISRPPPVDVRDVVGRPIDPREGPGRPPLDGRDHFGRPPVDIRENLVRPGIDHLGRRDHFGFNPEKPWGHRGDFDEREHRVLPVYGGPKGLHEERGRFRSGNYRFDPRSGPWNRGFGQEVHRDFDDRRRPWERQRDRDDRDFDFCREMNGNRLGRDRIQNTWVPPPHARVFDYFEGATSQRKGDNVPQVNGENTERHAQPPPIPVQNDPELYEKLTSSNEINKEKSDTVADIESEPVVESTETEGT
# UniProt O00560, sequence (O00560 whole entry, looked up): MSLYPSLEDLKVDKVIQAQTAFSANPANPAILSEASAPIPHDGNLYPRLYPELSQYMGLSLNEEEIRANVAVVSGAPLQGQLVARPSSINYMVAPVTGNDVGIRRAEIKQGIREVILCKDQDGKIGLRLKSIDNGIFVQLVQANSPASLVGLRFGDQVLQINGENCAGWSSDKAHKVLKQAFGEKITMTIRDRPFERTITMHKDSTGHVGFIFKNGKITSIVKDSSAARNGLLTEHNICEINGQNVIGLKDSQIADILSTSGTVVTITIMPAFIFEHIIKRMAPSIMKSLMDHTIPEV
# UniProt Q9H082, sequence (Q9H082 whole entry, looked up): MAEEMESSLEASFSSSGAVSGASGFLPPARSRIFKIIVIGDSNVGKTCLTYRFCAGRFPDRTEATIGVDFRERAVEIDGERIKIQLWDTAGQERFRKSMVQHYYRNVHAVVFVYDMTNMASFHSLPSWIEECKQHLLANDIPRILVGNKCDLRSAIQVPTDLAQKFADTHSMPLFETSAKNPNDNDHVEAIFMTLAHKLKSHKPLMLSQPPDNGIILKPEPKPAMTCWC
# UniProt Q14498, sequence (Q14498 whole entry, looked up): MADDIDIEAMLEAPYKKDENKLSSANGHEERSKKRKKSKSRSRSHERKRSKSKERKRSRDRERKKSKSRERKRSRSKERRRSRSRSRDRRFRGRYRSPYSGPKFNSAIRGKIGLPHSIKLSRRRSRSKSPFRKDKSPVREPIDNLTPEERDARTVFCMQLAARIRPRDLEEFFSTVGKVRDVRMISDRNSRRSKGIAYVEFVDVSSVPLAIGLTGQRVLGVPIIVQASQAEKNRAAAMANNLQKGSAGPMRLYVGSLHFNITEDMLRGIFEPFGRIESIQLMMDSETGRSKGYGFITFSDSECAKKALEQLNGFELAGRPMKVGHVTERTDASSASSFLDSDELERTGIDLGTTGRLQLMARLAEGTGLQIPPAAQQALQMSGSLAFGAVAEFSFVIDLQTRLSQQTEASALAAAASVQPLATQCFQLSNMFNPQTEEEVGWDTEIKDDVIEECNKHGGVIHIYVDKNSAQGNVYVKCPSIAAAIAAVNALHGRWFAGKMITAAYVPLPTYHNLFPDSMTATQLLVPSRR
# UniProt O95059, sequence (O95059 whole entry, looked up): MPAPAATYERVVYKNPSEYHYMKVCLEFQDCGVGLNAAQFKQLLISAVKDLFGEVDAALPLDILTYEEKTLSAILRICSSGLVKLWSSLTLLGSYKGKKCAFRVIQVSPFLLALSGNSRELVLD
# UniProt Q8N5L8, sequence (Q8N5L8 whole entry, looked up): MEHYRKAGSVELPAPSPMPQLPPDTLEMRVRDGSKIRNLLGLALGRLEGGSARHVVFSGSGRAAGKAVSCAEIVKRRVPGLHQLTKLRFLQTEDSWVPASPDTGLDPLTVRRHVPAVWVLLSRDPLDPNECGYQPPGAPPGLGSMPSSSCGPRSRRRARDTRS
Target,log2 fold change [1],log2 fold change [2],log2 fold change [3],log2 fold change [4],log2 fold change [5],log2 fold change [6],log2 fold change [7],log2 fold change [8],log2 fold change [9],log2 fold change [10]
SCD (UniProt O00767),0.066,0.036,0.049,-0.234,0.024,0.025,-0.006,-0.164,0.04,0.045
RBM26 isoform 2 (UniProt Q5T8P6),-0.01,-0.193,-0.226,0.094,-0.074,-0.489 (active),-0.039,0.025,0.03,-0.032
RPP14 (UniProt O95059),0.064,-0.01,0.007,0.059,-0.039,0.012,0.004,-0.029,0.046,-0.034
RPA1 (UniProt P27694),-0.007,-0.016,-0.031,0.039,0.012,-0.076,0.027,-0.01,0.076,-0.021
RNPEP (UniProt Q9H4A4),-0.02,-0.038,-0.106,0.064,0.034,-0.036,-0.004,0.04,-0.005,-0.041
SCG3 (UniProt Q8WXD2),0.191,0.038,0.106,0.021,0.091,-0.163,0.046,-0.113,-0.069,0.062
SDCBP (UniProt O00560),-0.012,0.021,-0.096,0.025,0.007,0.042,0.117,-0.541 (active),0.06,-0.001
RPS15 (UniProt P62841),-0.02,0.07,0.325,0.087,0.04,0.233,0.226,0.061,0.028,0.06
RPS9 (UniProt P46781),-0.044,-0.015,0.237,0.119,0.083,0.226,0.108,0.095,0.118,-0.027
SCAF8 isoform 2 (UniProt Q9UPN6),-0.078,-0.09,-0.167,0.006,-0.085,-0.083,0.004,0.016,0.018,-0.06
SCAMP2 (UniProt O15127),0.084,0.096,-0.155,0.019,0.027,-0.086,-0.321,0.028,0.349,0.101
RUFY1 (UniProt Q96T51),-0.037,-0.174,-0.041,-0.012,0.045,-0.071,0.032,-0.09,0.077,-0.02
RAD50 isoform 2 (UniProt Q92878),0.012,-0.024,-0.084,-0.025,0,-0.103,0.006,0.006,0.008,-0.019
SH3GLB2 (UniProt Q9NR46),-0.059,-0.08,-0.13,0.024,-0.048,-0.148,0.042,-0.02,0.029,-0.086
RPP25L (UniProt Q8N5L8),-0.079,-0.087,0.061,0.026,0.062,0.002,-0.032,-0.158,0.014,0.058
RARS2 (UniProt Q5T160),0.005,-0.101,-0.086,-0.056,-0.035,-0.064,0.003,-0.042,0.026,-0.003
RPTOR (UniProt Q8N122),-0.005,-0.01,0.123,0.027,-0.044,-0.074,-0.068,0.033,0.047,-0.039
RPS18 (UniProt P62269),-0.022,0.039,0.2,0.105,0.071,0.21,0.152,0.041,0.008,0.04
RPS12 (UniProt P25398),-0.014,-0.023,0.123,0.017,0.049,0.092,0.12,-0.008,0.02,0.015
RAB3GAP2 (UniProt Q9H2M9),-0.111,-0.195,-0.013,0.058,0.017,-0.064,0.205,0.039,0.189,-0.089
RB1 (UniProt P06400),0.026,-0.038,-0.885 (active),0.061,0.026,-0.176,-0.195,0.016,0.006,0.019
RPS21 (UniProt P63220),-0.017,0.005,0.104,0.246,0.039,0.052,-0.039,-0.001,0.021,0.027
RAB33B (UniProt Q9H082),0.158,0.057,0.038,0.013,-0.01,-0.005,0.035,-0.031,0,0.032
RETSAT (UniProt Q6NUM9),-0.088,0.054,0.03,0.185,0.02,-0.05,-0.001,-0.014,0.012,-0.075
RBM27 (UniProt Q9P2N5),0.04,-0.039,-0.141,0.013,-0.297 (active),-0.303 (active),-0.015,0.033,-0.011,-0.042
RBM39 (UniProt Q14498),-0.027,-0.089,0.028,0.026,-0.303,-0.16,0.072,-0.183,0.08,0.011
RALA (UniProt P11233),0.203 (active),0.05,0.013,-0.008,-0.045,0.017,0.002,0.086,0.033,0.004

# — the supplement of paper PMC10849652
